Screens from PubChem.
hNpr1 antagonist – human Npr1 receptor antagonism; P16066; HEK293 hNpr1 GloSensor cGMP, ANP-stimulated luminescence; Potency, µM (top dose mostly 46.3 µM), for the others: top-dose activity change, negative = inhibition, actives largely listed as inhibitors; 1.6% of 76,000 active; AID 1347048; calls by dose curve; also: nearly all actives have a fitted effect of over 60% in size
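HEK293 cells stably expressing human Npr1 and cGMP GloSensor pGS-40F, loaded 2 h with 2% GloSensor reagent, given compound 30 min at room temperature. Luminescence read before and 20 min after 0.1 nM hNppA.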
FLuc inh – blocks purified firefly luciferase enzyme activity; P08659; purified P. pyralis luciferase, luminescence, biochemical; Potency, µM (highest dose often 115 µM), most hits filed as inhibitors; 2.5% of 76,000 active; also: nearly all actives have a fitted effect of over 65% in size
Target sequence (P08659 whole entry, looked up): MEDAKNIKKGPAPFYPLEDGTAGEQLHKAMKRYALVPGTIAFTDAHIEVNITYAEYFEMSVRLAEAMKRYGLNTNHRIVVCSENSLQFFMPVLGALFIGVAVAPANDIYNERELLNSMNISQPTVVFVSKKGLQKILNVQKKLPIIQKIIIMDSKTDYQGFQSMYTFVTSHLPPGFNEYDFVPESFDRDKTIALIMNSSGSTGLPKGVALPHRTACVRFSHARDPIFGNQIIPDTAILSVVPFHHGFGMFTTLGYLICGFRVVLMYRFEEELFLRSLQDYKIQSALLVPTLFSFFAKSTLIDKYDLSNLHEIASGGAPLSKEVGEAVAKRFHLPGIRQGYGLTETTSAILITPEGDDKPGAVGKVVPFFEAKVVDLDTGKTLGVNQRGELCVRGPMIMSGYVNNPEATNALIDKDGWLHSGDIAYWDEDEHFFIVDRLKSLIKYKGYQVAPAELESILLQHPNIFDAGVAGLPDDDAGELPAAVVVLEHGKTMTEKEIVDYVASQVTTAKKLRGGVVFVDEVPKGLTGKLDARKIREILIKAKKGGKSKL
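Purified 10nM P. pyralis luciferase with 10uM D-luciferin and 10uM ATP in 50mM Tris acetate pH 7.5, 10mM Mg acetate, 0.01% Tween-20, 0.05% BSA. qHTS titration; luminescence read by CCD imager.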
3T3 cytotox – NIH 3T3 cell cytotoxicity | NIH 3T3 viability, CellTiter-Glo ATP luminescence, 48-72 h | Potency, µM (highest dose often 96.7 µM), inactives show at the highest dose activity change, negative = cytotoxicity, hits mostly inhibitors | 4.3% of 94,000 active | AID 1345082; also: nearly all actives have a fitted effect of over 55% in size
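ATP-dependent luminescence (CellTiter-Glo) served as the viability signal for NIH 3T3 cells treated with compound for 48 or 72 hr at 37 °C.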
HEK cytotox – cytotoxic compounds in HEK 293 cells; HEK 293 viability, ATP luminescence (CellTiter-Glo), 48-72 h; Potency, µM (doses to about 115 µM), without a hit: at the top dose activity change, negative = cytotoxicity, usual class: inhibitors; 6.6% of 94,000 active; also: nearly all actives have a fitted effect of over 60% in size
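Read-out: CellTiter-Glo ATP luminescence. Cells: HEK 293, 250 cells/well. Exposure: 48 or 72 hr, 37 degree Celsius.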
Numbers without * were called inactive; [ ] = dose if it differs, or a comment. Only some compounds are listed: those with a hit (about 11% of all), similar ones and a draw of the others. Unless noted, calls follow the shape of the dose curve; as a rule, active = well fitted curve in the direction sought with a large enough effect; inconclusive = small, poorly fitted or top-dose-only effect, or another doubt; inactive = no such curve, though single readings can be large; an effect the other way counts as inactive or inconclusive. % is scaled to controls: 0 for no effect and ±100 for the full control effect; potency is read from the fitted curve at half-maximal effect.

Screening CCc1nc(NCCc2cc(OC)cc(OC)c2)c2cnn(C)c2n1 returned hNpr1 antagonist 2%, FLuc inh inactive, 3T3 cytotox inconclusive and HEK cytotox inconclusive.
Screening Cn1cc(-c2nc(N3CCOCC3)cc3c2CN(CC2CC2)C3=O)cn1 returned hNpr1 antagonist 6%[70.6 µM], FLuc inh inactive, 3T3 cytotox 10µM* and HEK cytotox -17%[172 µM].
Screening O=C(NCCN1CCOCC1)c1ccc(-c2ccc(N3CCCCCC3)nc2)cc1 returned hNpr1 antagonist -24%, FLuc inh inconclusive, 3T3 cytotox 35µM* and HEK cytotox 35µM*.
For COc1ccc(C(=O)N2CCC3(CC2)NC(=O)N(Cc2ccccc2)C3=O)cc1 the results were hNpr1 antagonist 0%, FLuc inh inactive, 3T3 cytotox -8% and HEK cytotox -23%.
Screening Cc1ccc(S(=O)(=O)N2CCCC(Cn3c(C)nc4cccnc43)C2)c(C)c1 (stereo not drawn) returned hNpr1 antagonist inconclusive, FLuc inh inactive, 3T3 cytotox inconclusive and HEK cytotox inconclusive.
`CC1(C)[C@H](Cc2cc(CO)on2)C[C@@H]1NC(=O)c1cccnc1` gave hNpr1 antagonist 5%[70.6 µM], FLuc inh inactive, 3T3 cytotox -1%[174 µM] and HEK cytotox 2%[172 µM].
For CNC(=O)c1onc(-c2ccc(Cl)cc2)c1[C@H](C)O the results were hNpr1 antagonist -9%[70.6 µM], FLuc inh inactive, 3T3 cytotox -36%[174 µM] and HEK cytotox -32%[230 µM].
`CCc1cccc(NC(=O)C2CCN(C(=O)c3ncn4c3COC(c3ccc(F)cc3)C4)CC2)c1` (stereo not drawn) gave hNpr1 antagonist -17%, FLuc inh inconclusive, 3T3 cytotox -3% and HEK cytotox inconclusive.
Screening Cn1c([C@H]2CCN(Cc3cnc4ccccc4c3)C2)nc2ccccc21 returned hNpr1 antagonist -7%[70.6 µM], FLuc inh inactive, 3T3 cytotox inconclusive and HEK cytotox 71µM*.
Cc1ccc2c(C)c(C(=O)N3CC(OCc4ccccc4F)C3)oc2c1 was read as hNpr1 antagonist 1%, FLuc inh inactive, 3T3 cytotox inconclusive and HEK cytotox inconclusive.
O=C(NCc1ccccc1F)C1CCCCN1Cc1ccc(-c2ccsc2)cc1 (stereo not drawn) was read as 3T3 cytotox 32µM* and HEK cytotox inconclusive.
`CN(Cc1ccccc1C(F)(F)F)C(=O)c1ccc(Cl)nc1` gave hNpr1 antagonist 4%, FLuc inh inactive, 3T3 cytotox inconclusive and HEK cytotox -25%.
For Cc1cc(C(=O)NC2CC2)c2c(C3CCCNC3)noc2n1 (stereo not drawn) the results were 3T3 cytotox inactive and HEK cytotox -5%.
CN(C)CCN(C)C(=O)c1ccc2c(c1)NC(C)(COc1ccccc1)CO2 (stereo not drawn) was read as hNpr1 antagonist -6%[70.6 µM], FLuc inh inactive, 3T3 cytotox 89µM* and HEK cytotox inconclusive.
For CCCCNc1nc2c(s1)C[C@]1(C)CC[C@@H]3[C@H](OC(=O)[C@H]3C)[C@H]1[C@@H]2C the results were hNpr1 antagonist 18µM*, FLuc inh inconclusive, 3T3 cytotox inconclusive and HEK cytotox inconclusive.
`CN1CCC(Cc2ccc(C(=O)NCC3CCCCC3)cc2)CC1` gave hNpr1 antagonist -7%, FLuc inh inconclusive, 3T3 cytotox 40µM* and HEK cytotox inconclusive.
`Cc1ccc(-c2cc(C(=O)N3CCC(Cc4nncn4C(C)C)CC3)c3ccccc3n2)cc1C` gave hNpr1 antagonist -27%, FLuc inh 5.6µM*, 3T3 cytotox inconclusive and HEK cytotox 13µM*.
`COc1cccc(-c2cc(C3CCN(C(=O)Nc4ccc(C)cc4C)CC3)[nH]n2)c1` gave hNpr1 antagonist -19%, FLuc inh inactive, 3T3 cytotox inconclusive and HEK cytotox 45µM*.
For COc1ccc(-c2cc(-c3ccc4c(c3)C(=O)NC4)cn3cncc23)cc1 the results were hNpr1 antagonist -2%[70.6 µM], FLuc inh inactive, 3T3 cytotox inconclusive and HEK cytotox inconclusive.
`Cc1cccc(NC(=O)N2C[C@@H](Oc3ccccc3)C[C@@H]2C(=O)N2CCOCC2)c1` gave hNpr1 antagonist 1%, FLuc inh inactive, 3T3 cytotox -27% and HEK cytotox -5%.
For CCn1ncc(N2CCCC(CC(=O)Nc3ccc(C)cc3C)C2)cc1=O (stereo not drawn) the results were hNpr1 antagonist -3%, FLuc inh inactive, 3T3 cytotox -12% and HEK cytotox -4%.
`COc1cccc(C(=O)NC2CCCN(Cc3ccc(-c4cccc(OC)c4)cc3)C2)c1` (stereo not drawn) gave 3T3 cytotox 25µM* and HEK cytotox 32µM*.
CC1CCN(c2ccc(-c3cccc(NC(=O)NC(C)C)c3)nn2)CC1 was read as hNpr1 antagonist 2.2µM*, FLuc inh 0.25µM*, 3T3 cytotox -17% and HEK cytotox inconclusive.
CCOC(=O)CNC(=O)c1cc(-c2ccc(Cl)cc2)cn1C was read as hNpr1 antagonist -16%, FLuc inh inactive, 3T3 cytotox -27% and HEK cytotox -16%.
For COC[C@@H]1CN(C(=O)c2cccn2C)C[C@H]1c1ccccn1 the results were hNpr1 antagonist -2%, FLuc inh inactive, 3T3 cytotox -3% and HEK cytotox 2%.
For COc1ccc(Nc2ccnc(N3CCC(NC(=O)Cc4cccc(Cl)c4)CC3)n2)cc1 the results were 3T3 cytotox 20µM* and HEK cytotox 25µM*.
CC1(C(=O)NCc2ccc(F)cc2)COCc2cnc(Nc3ccccc3)nc21 (stereo not drawn) was read as hNpr1 antagonist inconclusive, FLuc inh inactive, 3T3 cytotox inconclusive and HEK cytotox 79µM*.
Screening CN(Cc1cc(C[C@@H]2C[C@H](NCc3cccnc3)C2(C)C)no1)c1ccccc1 returned hNpr1 antagonist inconclusive, FLuc inh inactive, 3T3 cytotox inconclusive and HEK cytotox 63µM*.
For COc1cccc(C(=O)N2CCC(N3C(=O)c4c(c(C)nn4-c4ccccc4)C3C3CC3)C2)c1 (stereo not drawn) the results were 3T3 cytotox inconclusive and HEK cytotox 35µM*.
For CC1=C[C@@H](CNC(=O)COCC(=O)O)[C@H](C(C)C)C[C@H]1Cc1nc2ccccc2n1C the results were hNpr1 antagonist -16%[70.6 µM], FLuc inh inactive, 3T3 cytotox -29%[174 µM] and HEK cytotox -6%[172 µM].
